Rows were chosen to be rich in hits. Some 4% of all compounds tested hit in one or more screens of this group.
CF NFkB inh – inhibitors of cystic fibrosis induced NF-kB; AID 588850; inhibition, % at 5 µM; KKLEB NF-kB-GFP reporter, PAF-induced, GFP fluorescence overnight; 360,000 compounds, 0.86% hits;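 active = at least 50% inhibition at 5 µM, scaled per plate between neutral and stimulator controls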;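 also: PAF is a Pseudomonas aeruginosa culture filtrate used as stimulus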
KKLEB tox – reduces viability of KKLEB cystic fibrosis airway cells. KKLEB CF airway cells viability, ATPlite luminescence, overnight; stronger effect = lower value; cells stimulated with P. aeruginosa culture filtrate. activity change (cytotoxicity), % at 5 µM. 360,000 compounds, 0.36% hits;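 active = corrected activity change at or below -50% at 5 µM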
TROY NFkB inh – TROY signaling inhibition | Q293 LMP1-TROYcd NF-kB luciferase reporter, 4 h | inhibition, % at 10 µM | 360,000 compounds, 0.98% hits;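 active = compounds whose plate-normalised and pattern-corrected inhibition of the luciferase reporter signal at the single screening dose is 50% or more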
Peg3 promoter – reduces Peg3 promoter-driven luciferase expression in HeLa. 360,000 compounds, 1.7% hits. inhibition, % at 20 µM. HeLa PEG-Prom luciferase reporter, luminescence, overnight. AID 588405;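 active = inhibition of at least 50% at 20 µM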
HIF-2a block – blocks HIF-2a reporter activity; inhibition, % at 18.8 µM; 786-0 RCC cells HIF-2a reporter, luciferase luminescence, overnight; 360,000 compounds, 0.72% hits; AID 624352;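 active = inhibition of the luminescence signal of 40% or more relative to plate controls, in a single-dose primary screen at 18.75 µM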
TWEAK-Fn14 inh – inhibitors of TWEAK-Fn14 interaction signaling; TWEAK-stimulated Fn14 reporter cells, luciferase luminescence, 8 h; inhibition, % at 10 µM; 360,000 compounds, 2% hits; in the data active = inhibition above about 50%
Large screens that a line does not name were inactive; ! = not active in a repeat.

O=P1(NC2CCCC2)COc2ccccc2OC1	none
S=P(Nn1cnnc1)(c1ccc(Br)cc1)c1ccc(Br)cc1	none
C=C1[C@H]2CC[C@H]3[C@]4(C)C[C@H](O[C@@H]5OC(CO)[C@@H](OSOOO)[C@H](OS(=O)(=O)O)[C@H]5OC(=O)CC(C)C)C[C@@H](C(=O)O)[C@H]4CC[C@]3(C2)[C@H]1O (stereo not given in full)	none
COc1ccc(-c2cc(=Nc3cccc(C(=O)O)c3)c3cc(C)ccc3o2)cc1	TWEAK-Fn14 inh 57.7
O=c1[nH]c2ccccc2n1C1CCN(C(c2ccccc2OC(F)(F)F)c2nnnn2-c2ccc3c(c2)OCCO3)CC1 (stereo not given)	CF NFkB inh 82.7, KKLEB tox -86.1, Peg3 promoter 89.5, TWEAK-Fn14 inh 76.3
COc1cccc(C(c2nnnn2C2CCCC2)N2CCC3(CC2)C(=O)NCN3c2ccccc2)c1OC (stereo not given)	none
CCn1cc(C(=O)N2CCC3(CC2)OCCO3)c(=O)c2cc(S(=O)(=O)N3CCCC3)ccc21	none
CC(=O)O/C(=C1\CC2C3CC=C4CC(OC(C)=O)CCC4(C)C3CCC2(C)C1=O)C(F)(F)F (stereo not given)	Peg3 promoter 63.1
CCOc1cc(CNCCc2c[nH]c3ccccc23)cc(Cl)c1OC	Peg3 promoter 62
CN1C(=O)CCC2(C)C1=CCC1C2CCC2(C)C1CCC2(C)O (stereo not given)	none
Cc1cccc(N=C2c3cc([N+](=O)[O-])ccc3-c3c2cc([N+](=O)[O-])cc3[N+](=O)[O-])c1	Peg3 promoter 86.1
Cc1ccc(-n2c(O)c(C=NCc3ccccn3)c(=O)[nH]c2=S)cc1	none
O=C1NCN(c2ccccc2)C12CCN(C(c1cc3ccccc3o1)c1nnnn1-c1ccc3c(c1)OCCO3)CC2 (stereo not given)	none
Cc1ccsc1/C=C1\C(=O)NC(=S)N(C)C1=O	Peg3 promoter 90
Nc1c(C(=O)NCc2ccco2)c2nc3ccccc3nc2n1Cc1ccccc1	TWEAK-Fn14 inh 50.1
OC1C2CN3CN(C2)CC1(c1ccccc1)C3 (stereo not given)	none
CC(NC(=O)Cc1cccc2ccccc12)C(=O)N1CCC(=O)CC1 (stereo not given)	none
CC=CC(C)=CC(C)C(=O)CC(O)CC1CC(=O)NC(=O)C1 (stereo not given)	none
CCN(CC)S(=O)(=O)c1ccc(NN=C(C#N)C#N)cc1	CF NFkB inh 66.9, TROY NFkB inh 63.1, TWEAK-Fn14 inh 66.6
Nc1ncnc2c1ncn2[C@@H]1O[C@H](COP(=O)(O)CP(=O)(O)O)[C@@H](O)[C@H]1O	none
CCOP(=O)(CCP(=O)(OCC)OCC)OCC.C[CH2][Sn]([Cl])([Cl])[CH2]C	CF NFkB inh 53.1, TWEAK-Fn14 inh 57.9
Cn1c(O)c(C=Nc2ccc(F)cc2)c(=O)[nH]c1=O	Peg3 promoter 74
O=[N+]([O-])c1ccc(N(CCO)CCO)c2c1no[n+]2[O-]	Peg3 promoter 99, HIF-2a block 51
CN1C(=O)/C(=C/c2cccn2-c2ccc3ccccc3c2)C(=O)NC1=S	Peg3 promoter 92
O=[N+]([O-])c1ccc(CNCCc2ccccc2)cc1	TWEAK-Fn14 inh 98.1
O=c1[nH]c2ccccc2n1C1CCN(C(CCc2ccccc2)c2nnnn2-c2ccc3c(c2)OCCO3)CC1 (stereo not given)	CF NFkB inh 60, KKLEB tox -90, TROY NFkB inh 59, Peg3 promoter 90, TWEAK-Fn14 inh 70
C=C1C(C)C2C(Cc3ccccc3)NC(=O)C23C(OC(C)=O)C=CC(C)(O)CC(C)CC=CC3C1O (stereo not given)	CF NFkB inh 53, KKLEB tox -67
Cc1cccc(N2C(=O)/C(=C/c3ccc(N4CCN(C)CC4)o3)C(=O)NC2=S)c1C	none
S=C=Nc1cccc(C2(N3CCCCC3)CCCCC2)c1	Peg3 promoter 64.3
O=C(O)c1ccc(-[n+]2c(-c3ccccc3)cc(-c3ccccc3)cc2-c2ccccc2)cc1	none
COc1cccc(C(c2nnnn2Cc2ccccc2)N2CCC(n3c(=O)[nH]c4ccccc43)CC2)c1OC (stereo not given)	CF NFkB inh 86.9, KKLEB tox -75.1, Peg3 promoter 73.5
O=C1NC2C(=CC(O)C(O)C2O)c2cc3c(cc21)OCO3 (stereo not given)	CF NFkB inh 77.7, TROY NFkB inh 79.3, Peg3 promoter 98.0, TWEAK-Fn14 inh 99.7
CN(C)c1ccc(/C=C/c2cc[n+](C)c3ccccc23)cc1	TWEAK-Fn14 inh 53!
CN1C(=O)/C(=C\c2ccc(N3CCCCCC3)cc2)C(=O)NC1=S	Peg3 promoter 78
CN1C(=O)/C(=C/c2ccc(Cl)s2)C(=O)NC1=S	CF NFkB inh 66, Peg3 promoter 55
COC(=O)C1=C(c2ccc(C(C)=O)cc2)C[C@@H]2CC[C@H]1N2C(=O)NCc1ccc2c(c1)OCO2	none
NCCc1cc(O)c(O)cc1O	TWEAK-Fn14 inh 56!
CCN(CC)C(=O)c1ccc(NC(=O)COc2ccc([N+](=O)[O-])cc2Cl)cc1	none
Nc1c(C(=O)NCc2ccco2)c2nc3ccccc3nc2n1CCN1CCOCC1	none
O=c1[nH]c2ccccc2n1C1CCN(C(c2ccnc3ccccc23)c2nnnn2-c2ccc3c(c2)OCCO3)CC1 (stereo not given)	CF NFkB inh 77, KKLEB tox -70, Peg3 promoter 62
CCOC(=O)c1cccc(-[n+]2c(-c3ccccc3)cc(-c3ccccc3)cc2-c2ccccc2)c1	none
C#CCCC[C@@H]1OC(=O)CNC(=O)C([C@@H](C)CC)NC(=O)[C@@H]2CCCN2C(=O)C([C@@H](C)CC)OC(=O)[C@H](Cc2ccccc2)N(C)C(=O)[C@H](C(C)C)NC(=O)C1(C)C (stereo not given in full)	none
COc1ccc(-n2nnnc2C(c2ccccc2)N2CCC3(CC2)C(=O)NCN3c2ccccc2)cc1 (stereo not given)	none
O=c1[nH]cnc2nc(-c3ccc(N(CCCl)CCCl)cc3)[nH]c12	none
Oc1cc(Cl)c(Cl)c(Cl)c1Cl	TROY NFkB inh 54.0
COc1ccc(-n2nnnc2C(c2ccccc2OC(F)(F)F)N2CCC(n3c(=O)[nH]c4ccccc43)CC2)cc1 (stereo not given)	Peg3 promoter 85
O=C(c1ccc(Cl)cc1)C1CCCN(Cc2cccc3cnccc23)C1 (stereo not given)	TROY NFkB inh 85.2
